# IDE exosite inh = displaces the probe from the exo-site of human IDE; P14735; purified IDE, FL-6b probe fluorescence polarization; active compounds read low; z-score at 20 µM; 17,000 tested, 6.3% active;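 active = z-score of -3 or lower, meaning strong loss of probe binding signal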;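 note: His-tagged human IDE residues 42-1019 made in E. coli with 30 nM FL-6b probe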
# Numbers without * were called inactive; ! = not confirmed by another sample. Only a selection was taken, and hits are over-represented in it overall.
SMILES,IDE exosite inh
COc1cccc(C#Cc2ccc([C@H]3[C@@H](CO)N4C(=O)CN(C(=O)c5ccncc5)C[C@@H]34)cc2)c1,-7.3*
CO[C@H]1CN(C)C(=O)c2ccc(NS(=O)(=O)c3ccc(C)cc3)cc2OC[C@H](C)N(C)C[C@@H]1C,1.1
COc1cccc(C#Cc2ccc([C@H]3[C@H]4CN(C(C)=O)CC(=O)N4[C@H]3CO)cc2)c1,-7.9*
C[C@@H]1CN([C@@H](C)CO)C(=O)c2cc(NC(=O)C3CC3)ccc2O[C@@H]1CN(C)S(=O)(=O)c1ccccc1,0.11
COc1ccc(C#Cc2ccc([C@H]3[C@@H](CO)N4C(=O)CN(C(=O)c5ccncc5)C[C@@H]34)cc2)cc1,0.67
CCS(=O)(=O)N1CC(=O)N2[C@@H](CO)[C@H](c3ccc(C#CC4CC4)cc3)[C@@H]2C1,4.4
COc1ccccc1NC(=O)N1C[C@H]2[C@@H](c3ccccc31)[C@H](CO)N2C(=O)C1CCCC1,1.6
Cc1cccc(S(=O)(=O)N2[C@@H]3CNC[C@H]2C3c2ccc(-c3ccccc3C)cc2)c1 (stereo partly specified),-4*
CCCC#Cc1ccc([C@@H]2[C@H]3CN(S(=O)(=O)c4ccccc4C)CC(=O)N3[C@H]2CO)cc1,-1.5
O=C(c1ccccn1)N1C[C@@H]2N[C@H](C1)C2c1ccc(-c2ccccc2F)cc1 (stereo partly specified),-5.8*!
O=C(Cc1ccccn1)N1CC(=O)N2[C@H](CO)[C@H](c3ccc(-c4ccc(F)cc4)cc3)[C@@H]2C1,-0.59
COc1cccc(C#Cc2ccc([C@@H]3[C@@H](C#N)N(C(=O)C4CC4)[C@H]3CO)cc2)c1,2.4
COc1ccccc1NC(=O)N[C@H]1CC[C@@H](CCNS(=O)(=O)c2ccc(Cl)cc2)O[C@H]1CO,0.42
O=C(C1CCCCC1)N1CC(=O)N2[C@H](CO)[C@H](c3ccc(C#Cc4cccc(F)c4)cc3)[C@@H]2C1,0.66
C/C=C/c1ccc([C@H]2[C@@H](CO)N3C(=O)CN(C(=O)Nc4ccc(OC)cc4)C[C@@H]23)cc1,0.83
Cc1ccc(-c2ccc([C@H]3[C@@H](CO)N4C(=O)CN(C(=O)c5cccnc5)C[C@@H]34)cc2)cc1,-1.7
O=C(Nc1ccccc1)N1CCCCN2[C@H](CO)[C@@H](c3ccc(C#Cc4ccccc4)cc3)[C@H]2C1,3.2
COCC(=O)N1CC2(C1)CN(Cc1ccc3c(c1)OCO3)[C@H](CO)c1c2c2ccc(OC)cc2n1C,-1.6
O=C(Nc1ccccc1)N1CC(=O)N2[C@H](CO)[C@H](c3ccc(-c4ccc(F)cc4)cc3)[C@H]2C1,2.4
O=C1CN(S(=O)(=O)Cc2ccccc2)C[C@@H]2[C@@H](c3ccc(C#CC4CC4)cc3)[C@H](CO)N12,-0.86
O=S(=O)(c1ccccc1)N1CCCCN2[C@H](CO)[C@H](c3ccc(C#Cc4cccnc4)cc3)[C@@H]2C1,3.4
COc1ccc(S(=O)(=O)N2[C@@H]3CNC[C@H]2C3c2ccc(-c3ccccc3OC)cc2)cc1 (stereo partly specified),-3.6*!
CCCNC(=O)N1CC(=O)N2[C@H](C1)[C@@H](c1ccc(C#Cc3ccc(F)cc3)cc1)[C@@H]2CO,1.2
CCC(=O)N1[C@H](CO)[C@@H](c2ccc(/C=C/c3ccccc3)cc2)C12CN(S(C)(=O)=O)C2,-7.4*
O=C(C[C@@H]1CC[C@H]2NC[C@H](O)COC[C@@H]2O1)Nc1nccs1,-1.6
SMILES,IDE exosite inh
Cc1ccccc1-c1ccc(C2[C@H]3CNC[C@@H]2N3S(=O)(=O)c2ccccc2)cc1 (stereo partly specified),-1.5
COc1cccc(-c2ccc([C@H]3[C@@H](CO)N4C(=O)CN(C(=O)C5CCC5)C[C@@H]34)cc2)c1,-7*
O=C(Nc1cccc(F)c1)N1CCCCN2[C@H](C1)[C@H](c1ccc(C#CC3CC3)cc1)[C@@H]2CO,3.9
CO[C@@H]1CN(C)C(=O)c2ccc(NC(=O)NC3CCCCC3)cc2OC[C@@H](C)N(CCc2ccccc2)C[C@H]1C,0.87
C[C@@H]1CCCCO[C@H](CN(C)CC2CCCCC2)[C@H](C)CN([C@@H](C)CO)C(=O)c2cc(NC(=O)Nc3ccc(C(F)(F)F)cc3)ccc2O1,0.088
CN(C)C(=O)c1cccc(-c2ccccc2[C@@H]2[C@@H](CO)N(C(=O)C3CCC3)[C@H]2C#N)c1,2.1
COc1ccc2c3c([nH]c2c1)[C@H](CO)N(C(=O)CN1CCOCC1)CC31CCN(CC2CCCC2)CC1,1.2
CC(C)C#Cc1ccc([C@@H]2[C@H]3CN(C(=O)c4ccc(F)cc4)CCCCN3[C@H]2CO)cc1,0.4
CCC(=O)N1[C@H](CO)[C@H](c2ccc(-c3cccc(F)c3)cc2)[C@@H]1CNC(C)=O,2.5
O=C(Nc1ccccc1F)N1CCCCN2[C@H](CO)[C@@H](c3ccc(/C=C/c4ccccc4)cc3)[C@H]2C1,-1.7
O=C(c1ccc(F)cc1)N1CC(=O)N2[C@H](CO)[C@H](c3ccc(-c4ccccc4F)cc3)[C@H]2C1,3
COc1ccc(S(=O)(=O)N2CC[C@H]3[C@H](CO)Nc4ccc(Br)cc4[C@H]32)cc1,-0.3
COc1ccc(-c2ccc([C@@H]3[C@H]4CN(C(=O)c5cccnc5)CC(=O)N4[C@H]3CO)cc2)cc1,1.7
O=C(c1cccnc1)N1CCCCN2[C@@H](CO)[C@H](c3ccc(C#Cc4ccccn4)cc3)[C@@H]2C1,-7.7*
CCCC(=O)Nc1ccc2c(c1)OC[C@@H](C)N(CC1CCOCC1)C[C@@H](C)[C@@H](OC)CN(C)C2=O,1.6
Cc1ccccc1-c1ccc([C@@H]2[C@@H](CO)N3C(=O)CN(C(=O)c4ccc(F)cc4)C[C@H]23)cc1,-0.12
CN1C[C@@H]2[C@H](c3ccccc31)[C@H](CO)N2C(=O)C1CCOCC1,2.2
Cc1ccc(CN2CC(=O)N3[C@H](CO)[C@H](c4ccc(Br)cc4)[C@@H]3C2)cc1,1.5
O=C(Nc1ccccc1Cl)N1C[C@@H]2[C@H](c3ccccc31)[C@@H](CO)N2C(=O)c1cccnc1,2.8
Cc1ccccc1-c1ccc([C@H]2[C@@H](CO)N3CCCCN(C(=O)Nc4ccccc4)C[C@H]23)cc1,-8.8*
Cc1ccccc1-c1ccc([C@@H]2[C@H](CO)N3C(=O)CN(C(=O)c4ccncc4)C[C@@H]23)cc1,-5.3*
O=C(C1CCOCC1)N1CC(=O)N2[C@@H](CO)[C@@H](c3ccc(C#Cc4cccc(F)c4)cc3)[C@@H]2C1,-4.8*
O=C(c1cccnc1)N1CCCCN2[C@H](C1)[C@H](c1ccc(C#Cc3ccccn3)cc1)[C@@H]2CO,-5.5*
CCS(=O)(=O)N1CC2(CN(C(=O)Cc3ccccn3)[C@H](CO)c3[nH]c4cc(OC)ccc4c32)C1,-1.5
C[C@H](CO)N1C[C@H](C)[C@@H](CN(C)C(=O)Nc2cccc(Cl)c2Cl)OCc2ccccc2-c2ccccc2C1=O,1.2
SMILES,IDE exosite inh
CCC(=O)N1CC(=O)N2[C@H](CO)[C@H](c3ccc(-c4cccnc4)cc3)[C@H]2C1,-3.1*
CC(=O)N(C)C[C@H]1[C@@H](c2ccc(C#CC(C)C)cc2)[C@@H](CO)N1C(=O)C1CCC1,1.6
CS(=O)(=O)N1CC2(C1)[C@H](c1ccccc1)[C@@H](CO)N2Cc1ccccc1,-1.3
CC(C)C#Cc1ccc([C@H]2[C@H]3CN(Cc4ccccn4)CCCCN3[C@H]2CO)cc1,0.76
CC(=O)N(C)C[C@H]1[C@H](c2ccc(-c3ccccc3)cc2)[C@@H](CO)N1C(=O)C1CC1,0.51
O=C(Cc1ccccc1)N1CC(=O)N2[C@H](CO)[C@@H](c3ccc(C4=CCCC4)cc3)[C@@H]2C1,1.7
O=C(NC1CCCC1)N1CCCCN2[C@H](C1)[C@H](c1ccc(-c3cncnc3)cc1)[C@@H]2CO,-0.86
